Results published in the supplement of paper PMC8728848.
This excerpt belongs to a sample that is enriched for the strongest signals.

How the values were obtained:
Experiment in all cases: glycan array binding signal (z-score within array); higher = stronger binding
Conditions in all cases: glycan notation: IUPAC condensed, linker removed
[1] = target: Fuc(a1-2)Gal(b1-3)GalNAc(b1-3)Gal
Method in brief: (§1)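 Columns mapping to the same glycan were averaged after glycan names were converted to IUPAC-condensed notation. The data come from 3228 arrays in the Consortium for Functional Glycomics database, limited to those with an available protein sequence. Binding is reported as a within-array Z-score averaged across arrays of one protein sequence and across linkers.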

[2] = target: Fuc(a1-2)Gal(b1-3)[Fuc(a1-4)]GlcNAc(b1-3)[Gal(b1-4)GlcNAc(b1-6)]Gal(b1-4)Glc
Method in brief: as §1

Fuc(a1-2)Gal(b1-4)GlcNAc = target: Fuc(a1-2)Gal(b1-4)GlcNAc
Method in brief: as §1

[3] = target: Fuc(a1-2)Gal(b1-4)GlcNAc(b1-3)GalNAc
Method in brief: as §1

[4] = target: Fuc(a1-2)Gal(b1-4)GlcNAc6S
Method in brief: as §1

Fuc(a1-2)Gal6S(b1-4)Glc = target: Fuc(a1-2)Gal6S(b1-4)Glc
Method in brief: as §1

Fuc(a1-2)[Gal(a1-3)]Gal = target: Fuc(a1-2)[Gal(a1-3)]Gal
Method in brief: as §1

[5] = target: Fuc(a1-2)[Gal(a1-3)]Gal(b1-4)GlcNAc
Method in brief: as §1

[6] = target: Fuc(a1-2)[Gal(a1-3)]Gal(b1-4)GlcNAc(b1-2)Man(a1-3)[Fuc(a1-2)[Gal(a1-3)]Gal(b1-4)GlcNAc(b1-2)Man(a1-6)]Man(b1-4)GlcNAc(b1-4)GlcNAc
Method in brief: as §1

[7] = target: Fuc(a1-2)[GalNAc(a1-3)]Gal(b1-3)GlcNAc(b1-2)Man(a1-3)[Fuc(a1-2)[GalNAc(a1-3)]Gal(b1-3)GlcNAc(b1-2)Man(a1-6)]Man(b1-4)GlcNAc(b1-4)GlcNAc
Method in brief: as §1

[8] = target: Fuc(a1-2)[GalNAc(a1-3)]Gal(b1-4)GlcNAc
Method in brief: as §1

[9] = target: Fuc(a1-2)[GalNAc(a1-3)]Gal(b1-4)GlcNAc(b1-2)Man(a1-3)[Fuc(a1-2)[GalNAc(a1-3)]Gal(b1-4)GlcNAc(b1-2)Man(a1-6)]Man(b1-4)GlcNAc(b1-4)GlcNAc
Method in brief: as §1

[10] = target: Fuc(a1-2)[GalNAc(a1-3)]Gal(b1-4)GlcNAc(b1-3)Gal(b1-4)GlcNAc
Method in brief: as §1

[11] = target: Fuc(a1-2)[GalNAc(a1-3)]Gal(b1-4)GlcNAc(b1-3)Gal(b1-4)GlcNAc(b1-3)Gal(b1-4)GlcNAc
Method in brief: as §1

[12] = target: Fuc(a1-3)[Gal(b1-4)]GlcNAc
Method in brief: as §1

Fuc(b1-3)GlcNAc = target: Fuc(b1-3)GlcNAc
Method in brief: as §1

[13] = target: Gal(a1-3)Gal(b1-3)GlcNAc(b1-2)Man(a1-3)[Gal(a1-3)Gal(b1-3)GlcNAc(b1-2)Man(a1-6)]Man(b1-4)GlcNAc(b1-4)GlcNAc
Method in brief: as §1

[14] = target: Gal(a1-3)Gal(b1-4)GlcNAc(b1-3)GalNAc
Method in brief: as §1

[15] = target: Gal(a1-3)Gal(b1-4)[Fuc(a1-3)]GlcNAc
Method in brief: as §1

Gal(a1-6)Glc = target: Gal(a1-6)Glc
Method in brief: as §1

Gal(b1-3)Gal = target: Gal(b1-3)Gal
Method in brief: as §1

[16] = target: Gal(b1-3)GalNAc(b1-3)Gal(a1-4)Gal(b1-4)Glc
Method in brief: as §1

Gal(b1-3)GlcNAc = target: Gal(b1-3)GlcNAc
Method in brief: as §1

[17] = target: Gal(b1-4)GlcNAc(a1-6)Gal(b1-4)GlcNAc
Method in brief: as §1

[18] = target: GlcNAc(a1-3)Gal(b1-4)GlcNAc
Method in brief: as §1

[19] = target: GlcNAc(a1-4)Gal(b1-3)GlcNAc
Method in brief: as §1

[20] = target: GlcNAc(b1-4)GlcNAc(b1-4)GlcNAc(b1-4)GlcNAc(b1-4)GlcNAc(b1-4)GlcNAc
Method in brief: as §1

Kdn(a2-3)Gal(b1-4)Glc = target: Kdn(a2-3)Gal(b1-4)Glc
Method in brief: as §1

[21] = target: Neu5Ac(a2-3)Gal(b1-3)GlcNAc6S
Method in brief: as §1

[22] = target: Neu5Ac(a2-3)Gal(b1-3)[Fuc(a1-4)]GlcNAc(b1-3)Gal(b1-3)[Fuc(a1-4)]GlcNAc
Method in brief: as §1

[23] = target: Neu5Ac(a2-3)Gal(b1-4)GlcNAc(b1-3)Gal(b1-4)[Fuc(a1-3)]GlcNAc
Method in brief: as §1

[24] = target: Neu5Ac(a2-3)Gal(b1-4)[Fuc(a1-3)]GlcNAc
Method in brief: as §1

[25] = target: Neu5Ac(a2-3)Gal(b1-4)[Fuc(a1-3)]GlcNAc6S
Method in brief: as §1

[26] = target: Neu5Ac(a2-3)[GalNAc(b1-4)]Gal(b1-4)Glc
Method in brief: as §1

[27] = target: Neu5Ac(a2-6)GlcNAc(b1-4)GlcNAc(b1-4)GlcNAc
Method in brief: as §1

[28] = target: Neu5Ac(a2-8)Neu5Ac(a2-8)Neu5Ac(a2-8)Neu5Ac(a2-3)[GalNAc(b1-4)]Gal(b1-4)Glc
Method in brief: as §1

[29] = target: Neu5Gc(a2-3)Gal(b1-4)[Fuc(a1-3)]GlcNAc
Method in brief: as §1

B1: GH98CBM51-1 (Streptococcus pneumoniae) (protein)
chain: MTYLSDMDWSSATHGDIDKTKTVQKDAPFTTGNKGEHTKISLLTSDDKVKYFDKGIGTVADSPSVISYDISGQGFEKFETYIGIDQSANSSRSDHAVVDRIEIEIDGKVVYSSSVTNPEGFRYNTQAQFISVTIPQNAKKISLKSFAGEHTWGDEVVFADAKLIKTVST
- glycan array binding signal (z-score) [1]: -0.187
- glycan array binding signal (z-score) [2]: -0.19
- glycan array binding signal (z-score) (Fuc(a1-2)Gal(b1-4)GlcNAc): -0.191
- glycan array binding signal (z-score) [3]: -0.194
- glycan array binding signal (z-score) [4]: -0.194
- glycan array binding signal (z-score) (Fuc(a1-2)Gal6S(b1-4)Glc): -0.185
- glycan array binding signal (z-score) (Fuc(a1-2)[Gal(a1-3)]Gal): 5.96
- glycan array binding signal (z-score) [5]: 5.12
- glycan array binding signal (z-score) [6]: 8.05
- glycan array binding signal (z-score) [7]: -0.122
- glycan array binding signal (z-score) [8]: 5.07
- glycan array binding signal (z-score) [9]: 5.04
- glycan array binding signal (z-score) [10]: 5.55
- glycan array binding signal (z-score) [11]: 4.91
- glycan array binding signal (z-score) [12]: -0.192
- glycan array binding signal (z-score) (Fuc(b1-3)GlcNAc): -0.193
- glycan array binding signal (z-score) [13]: -0.171
- glycan array binding signal (z-score) [14]: -0.191
- glycan array binding signal (z-score) [15]: -0.186
- glycan array binding signal (z-score) (Gal(a1-6)Glc): -0.186
- glycan array binding signal (z-score) (Gal(b1-3)Gal): -0.181
- glycan array binding signal (z-score) [16]: -0.191
- glycan array binding signal (z-score) (Gal(b1-3)GlcNAc): -0.188
- glycan array binding signal (z-score) [17]: -0.186
- glycan array binding signal (z-score) [18]: -0.193
- glycan array binding signal (z-score) [19]: -0.189
- glycan array binding signal (z-score) [20]: -0.195
- glycan array binding signal (z-score) (Kdn(a2-3)Gal(b1-4)Glc): -0.191
- glycan array binding signal (z-score) [21]: -0.196
- glycan array binding signal (z-score) [22]: -0.184
- glycan array binding signal (z-score) [23]: -0.191
- glycan array binding signal (z-score) [24]: -0.191
- glycan array binding signal (z-score) [25]: -0.182
- glycan array binding signal (z-score) [26]: -0.196
- glycan array binding signal (z-score) [27]: -0.193
- glycan array binding signal (z-score) [28]: -0.184
- glycan array binding signal (z-score) [29]: -0.182
